High-throughput results deposited in PubChem by Broad Institute.
Hits are enriched below; roughly 6.8% of the tested compounds scored in any of these assays.
Pf Dd2 growth: inhibitors of Plasmodium falciparum Dd2 growth. hit rate 2.3% among 94,000. activity change, % at 10 µM. P. falciparum Dd2 growth, SYBR Green, 72 h; hits give low values; in the data active = activity change below about -80%; inconclusive = no clear call, values can overlap the other calls
T cruzi growth-1: inhibitors of T. cruzi proliferation. T. cruzi beta-gal in NIH3T3, GalScreen luminescence, 90 h. inhibition, % at 8.34 µM. hit rate 5.9% among 77,000;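 active = mean inhibition above about 93%, with at least 55% of replicates each passing it, limit read from the data, passing the limit was not always enough; inconclusive = only one of those two conditions holds; inactive = neither condition holds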
C diff growth: blocks growth of Clostridium difficile. Clostridium difficile clinical isolate growth, OD600, 24 h; hits give low values. growth activity, negative = inhibition, % at 16 µg/mL (by protocol). hit rate 0.25% among 86,000;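 active = mean growth activity at or below -80% and every replicate also at or below -80%; inconclusive = mean at or below -80% but some replicate above -80%; inactive = mean growth activity above -80%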;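 note: 0% = DMSO wells and -100% = levofloxacin 16 µg/mL wells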
T cruzi growth-2: inhibitors of T. cruzi proliferation; shares compounds with T cruzi growth-1; hit rate 72% among 5,600; T. cruzi beta-gal in NIH3T3, GalScreen luminescence, 90 h; inhibition, % at 8.35 µM;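 active = mean replicate inhibition above about 95% and at least 55% of replicates individually reaching it, limit read from the data; inconclusive = only one of the two criteria is met; inactive = neither criterion is met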
T cruzi growth-3: Trypanosoma cruzi proliferation inhibition. inhibition, % at 2.09 µM. shares compounds with T cruzi growth-1. hit rate 21% among 5,600. T. cruzi beta-gal in NIH3T3, GalScreen luminescence, 90 h. AID 651740;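 active = mean inhibition above about 95%, with at least 55% of replicates also reaching it, limit read from the data; inconclusive = meets just one of the two conditions; inactive = meets neither condition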;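 note: plate controls were neutral control median for no effect and positive control median for full effect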
NIH3T3 tox: cytotoxicity in mouse NIH/3T3 fibroblasts. cytotoxicity (signal decrease), % at 8.35 µM. NIH/3T3 viability, CellTiter-Glo ATP luminescence, 90 h. hit rate 14% among 5,600. shares compounds with T cruzi growth-1;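 active = mean signal decrease across replicates above about 35% based on untreated-well scatter, with enough replicates individually passing, limit read from the data; inconclusive = no rule stated though some were filed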;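 note: 0% = median of neutral control wells and 100% = median of positive control wells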
3T3 cytotox 2: cytotoxicity in mouse NIH/3T3 fibroblasts; hit rate 56% among 5,600; AID 651744; shares compounds with T cruzi growth-1; NIH/3T3 viability, CellTiter-Glo ATP luminescence, 90 h; inhibition, % at 24.9 µM;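 active = mean loss of cell viability signal at or above a set limit, and enough replicates individually reaching it; inconclusive = meets only the mean limit or only the replicate share; inactive = meets neither condition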;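 note: 0% = median of neutral control wells and 100% = median of positive control wells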
Starred values were filed as active, the others as inactive; ? = inconclusive; . = no result given.

SMILES	Pf Dd2 growth	T cruzi growth-1	C diff growth	T cruzi growth-2	T cruzi growth-3	NIH3T3 tox	3T3 cytotox 2
CN1CCN(C(=O)C[C@@H]2CC[C@@H]3[C@H](COC[C@H](O)CN3Cc3cccc(Cl)c3)O2)CC1	-1	-30	.	.	.	.	.
CN1c2ccc(-c3ccc(C#N)cc3)cc2[C@@H]2[C@@H](CCN2C(=O)CC2CC2)[C@H]1CO	-8	104*	1	106*	85	4	41*
CCCN(C)C[C@@H]1OCCCC[C@H](C)Oc2ccc(NC(=O)CCCN(C)C)cc2C(=O)N([C@@H](C)CO)C[C@@H]1C	-18	?	-2	0	-28	1	-2
COc1ccccc1C#Cc1ccc([C@@H]2[C@@H](C#N)N(C(=O)C3CCC3)[C@H]2CO)cc1	-73	97*	1	104*	111*	-24	6
CCCN(C)C[C@@H]1OCCCC[C@@H](C)Oc2ccc(NC(=O)CCCCCC(=O)Nc3ccccc3N)cc2C(=O)N([C@H](C)CO)C[C@@H]1C	-39	.	0	.	.	.	.
COc1ccc(CN(C)C[C@H]2Oc3ccc(NC(=O)CCCCCC(=O)Nc4ccccc4N)cc3CC(=O)N([C@@H](C)CO)C[C@H]2C)cc1	-76	.	2	.	.	.	.
O=C(CC1CC1)Nc1ccc2c(c1)[C@@H]1C[C@@H](CC(=O)N3CCCCC3)O[C@H](CO)[C@@H]1O2	18	110*	0	19	-45	-10	2
O=S(=O)(c1ccccc1)N1C[C@@H]2N[C@H](C1)C2c1ccc(-c2cccnc2)cc1 (stereo partly specified)	-56	.	-4	.	.	.	.
COc1ccccc1NC(=O)N(C)C[C@H]1OCc2ccccc2-c2ccccc2C(=O)N([C@@H](C)CO)C[C@@H]1C	-39	51	-1	.	.	.	.
COc1ccc(NC(=O)Nc2ccc3c(c2)C(=O)N([C@@H](C)CO)C[C@H](C)[C@@H](CN(C)Cc2ccc(Cl)c(Cl)c2)OCCCC[C@H](C)O3)cc1	-29	124*	0	99*	113*	16	21
Cc1ccc(S(=O)(=O)Nc2ccc3c(c2)C(=O)N([C@H](C)CO)C[C@H](C)[C@@H](CN(C)S(=O)(=O)c2ccc(C)cc2)OCCCC[C@H](C)O3)cc1	-67	98*	.	97*	54	75*	59*
C[C@@H]1CN([C@H](C)CO)C(=O)c2cc(NC(=O)NC3CCCCC3)ccc2O[C@@H](C)CCCCO[C@H]1CN(C)S(=O)(=O)c1ccc(Cl)cc1	.	87	-1	.	.	.	.
CCC(=O)N1CC[C@H]2[C@@H]1c1cc(-c3ccccc3)ccc1N(C)[C@H]2CO	0	45	-5	.	.	.	.
O=C(C[C@H]1CC[C@H]2[C@@H](COC[C@H](O)CN2Cc2ccccc2)O1)NCc1ccccc1Cl	-12	35	.	.	.	.	.
Cc1cccc(S(=O)(=O)N[C@H]2CC[C@H](CCn3cc(-c4ccccn4)nn3)O[C@H]2CO)c1	-2	4	-1	.	.	.	.
C[C@@H]1CCCCO[C@@H](CN(C)Cc2ccc(Cl)c(Cl)c2)[C@H](C)CN([C@@H](C)CO)C(=O)c2cc(NC(=O)Cc3ccccc3)ccc2O1	-66	63	5	.	.	.	.
C[C@@H]1CN([C@H](C)CO)C(=O)c2cccc(NS(=O)(=O)c3ccc(Cl)cc3)c2O[C@H]1CN(C)S(=O)(=O)c1cn(C)cn1	34	6	.	.	.	.	.
CC(C)C#Cc1ccc2c(c1)O[C@H](CN(C)Cc1ccncc1)[C@H](C)CN([C@H](C)CO)S2(=O)=O	-27	101*	-9	99*	72	?	50*
COc1ccc2c3c(n(C)c2c1)[C@H](CO)N(C(=O)c1ccc(F)cc1)CC31CCN(C)CC1	18	.	-3	.	.	.	.
Cc1ccc(-c2ccc([C@H]3[C@@H](CO)N4CCCCN(C(=O)c5ccc(F)cc5)C[C@H]34)cc2)cc1	-50	103*	22	106*	101*	46*	104*
COc1ccccc1-c1ccc([C@@H]2[C@@H](C#N)N(C(=O)C3CCC3)[C@@H]2CO)cc1	11	98*	-1	83	19	-3	1
C[C@@H]1CN([C@@H](C)CO)S(=O)(=O)c2ccc(-c3ccccc3)cc2O[C@H]1CN(C)C(=O)C1CCCCC1	-50	?	0	97*	53	34	0
C[C@@H]1CN([C@@H](C)CO)C(=O)c2cc(C3=CCCCC3)cnc2O[C@H]1CN(C)Cc1ccccc1	-8	-11	-2	.	.	.	.
Cc1ccc(-c2ccc3c(c2)O[C@@H](CN(C)C(=O)C2CCC2)[C@@H](C)CN([C@H](C)CO)S3(=O)=O)cc1	-66	63	-2	.	.	.	.
COc1ccc(C#Cc2ccc([C@@H]3[C@H](CO)N4CCCCN(C(=O)Nc5ccccc5)C[C@@H]34)cc2)cc1	-73	78	60	.	.	.	.
SMILES	Pf Dd2 growth	T cruzi growth-1	C diff growth	T cruzi growth-2	T cruzi growth-3	NIH3T3 tox	3T3 cytotox 2
O=S(=O)(c1ccccc1)N1CC[C@H]2[C@H](CO)Nc3ccc(C#Cc4ccccc4F)cc3[C@H]21	-19	.	0	.	.	.	.
C[C@@H]1CN([C@H](C)CO)C(=O)c2cccc(NC(=O)Nc3cccc4ccccc34)c2O[C@@H]1CN(C)Cc1ccc(Oc2ccccc2)cc1	-55	-57	.	.	.	.	.
COc1ccccc1-c1ccc([C@H]2[C@@H](CO)N(C(=O)C3CC3)[C@H]2C#N)cc1	38	103*	9	41	21	0	-2
Cc1noc(C)c1NC(=O)Nc1ccc2c(c1)C(=O)N([C@H](C)CO)C[C@H](C)[C@H](CN(C)Cc1ccncc1)O2	0	.	-2	.	.	.	.
O=C(Nc1ccc(F)cc1)N1CCCCN2[C@@H](CO)[C@H](c3ccc(C#Cc4ccccc4)cc3)[C@@H]2C1	?	123*	5	99*	111*	117*	105*
COC(=O)c1ccc(CN2CC(=O)N3[C@H](C2)[C@@H](c2ccc(-c4ccccc4F)cc2)[C@@H]3CO)cc1	-3	.	3	.	.	.	.
CCC(=O)N1[C@@H]2Cn3c(ccc(-c4ccccc4)c3=O)[C@H]1[C@@H](C(=O)N1CCc3ccccc3C1)[C@@H]2CO	-1	13	-2	.	.	.	.
